We go through 28 compounds from PubChem BioAssay AID1236 (Emory University Molecular Libraries Screening Center, 2008).

The campaign covered roughly 220,000 compounds. About 800 (0.36%) were called active. The sample holds actives, similar compounds and a random draw of the others, so the mix is not that of the screen.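 The calls were made as follows: active = inhibition above about 50% (limit read from the data); inactive = the rest.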

This test concerns calpain II (m-calpain), Sus scrofa. The test is described as follows: m-calpain protease activity blockers – biochemical, fluorogenic peptide substrate, 1536-well, primary screen (AID 1236). The conditions noted are these: purified calpain II, 30 min, at 16 µM, active compounds read high.
On to `CCOc1cc(/C=C(/C#N)c2ccc(Cl)cc2)cc(Cl)c1OCC(=O)O`, for which the inhibition was 50.5% (active). As for `COc1ccc(C(=O)C2CCCN(C(=O)c3cc4nc(C)cc(C)n4n3)C2)cc1F` (stereo not drawn), the inhibition was -25.8% (inactive). As for `CCn1c(SCC(=O)N/N=C/c2ccccc2OCC(=O)O)nnc1-c1ccc(C(C)(C)C)cc1`, the inhibition is -10.5% (inactive). On to `Cn1c(=O)cc(OCC(=O)N2CCN(c3ccccc3F)CC2)c2ccccc21`, for which the inhibition was -13.2% (inactive).

With `O=C(NCCNc1ccc([N+](=O)[O-])cc1)c1cccc2c(Br)cccc12`, the inhibition was -5.43% (inactive). For the compound `O=C(Cn1nnc(-c2ccccc2)n1)N/N=C/c1ccc(-c2ccc(Cl)cc2)o1`, the inhibition is -60.4% (inactive). Consider `COc1cc(C(=O)NCc2ccc3c(c2)cc(C)n3C)cc(OC)c1OC`, for which the inhibition was 65% (active). For `Cc1cc(NC(=O)/C=C/C(=O)N(CC(=O)NC2CCCC2)c2ccc(F)cc2)no1` the value was 1.62% (inactive); for `Cc1[nH]c2ccccc2c1/C=N\NC(=O)Cn1nnc(-c2ccccc2)n1`, 54.8% (active); for `CCC(C(=O)OCC(=O)Nc1c(Cl)cc(Cl)cc1Cl)c1ccccc1` (stereo not drawn), 11.9% (inactive). For the compound `COc1ccc(-c2cc(C3CCN(c4ncccc4[N+](=O)[O-])CC3)[nH]n2)cc1`, the inhibition was 10.5% (inactive). Take `O=C(c1cccc(S(=O)(=O)Nc2ccccc2Cl)c1)N1CCN(C(=O)c2ccco2)CC1`: the inhibition is 10.2% (inactive).

Turning to `COc1ccc(/C=N/NC(=O)c2ccc(Cl)cc2)cc1COC(C)=O`, the inhibition is 38.9% (inactive). For the compound `COc1cc(N/C=C2\CC(=O)NC(C)=C2C#N)cc(OC)c1OC`, the inhibition was -145% (inactive).

Consider `C=CCn1c(SCc2cccc(F)c2)nc2cc(C(=O)N3CCC(C(N)=O)CC3)ccc2c1=O`, for which the inhibition is -22.9% (inactive).

Take `COC(=O)CCCC1=CC2=CC(=O)C(C)(OC(=O)c3cccs3)C(=O)C2=CN1c1cccc(C#N)c1` (stereo not drawn): the inhibition was -53.3% (inactive).

`CC(=O)c1c(N)n(C)c(=O)n(C)c1=O`: the inhibition was -24.4% (inactive). For `CCCc1cc(-c2n[nH]c(=S)n2CC)c2ccccc2n1` the value was -40.7% (inactive).

Consider `NC(N)=N/N=C/c1ccc(Cl)c([N+](=O)[O-])c1`, for which the inhibition is -20% (inactive). For `Cc1ccc(NC2=C(Cl)C(=O)OC2OC(=O)c2ccccc2C)cc1` (stereo not drawn) the value was 66.5% (active).

On to `COc1cc(NC(=O)c2ccccc2NS(=O)(=O)c2ccc(Cl)s2)cc(OC)c1`, for which the inhibition is -32.1% (inactive). On to `COC(=O)c1ccccc1NC(=O)C1CC(=O)N(c2ccc(OC)cc2)C1` (stereo not drawn), for which the inhibition was 4.97% (inactive). As for `Cc1sc2nc(COC(=O)C(NC(=O)c3ccc(Cl)cc3Cl)C(C)C)[nH]c(=O)c2c1C` (stereo not drawn), the inhibition is -7.99% (inactive).

Consider `CCOC(=O)CN(C)S(=O)(=O)c1ccc(-c2cc(C(=O)OC)sc2C(F)(F)F)cc1`, for which the inhibition is 17.5% (inactive).

On to `CCc1ccc(OCC(=O)OCC(=O)c2c(N)n(C)c(=O)n(C)c2=O)cc1`, for which the inhibition was 4.26% (inactive). For `C/C(=N/NC(=S)Nc1ccccc1)c1ccc2c(c1)OCO2`, the inhibition was -6.26% (inactive). For `O=C(N/N=C\c1cccc(Br)c1)c1ccccc1-n1cccc1` the value was 68% (active); for `O=C(Nc1cc2c3c(c1)C1CCCC1CN3CC1CCCC21)c1ccc([N+](=O)[O-])cc1` (stereo not drawn), -34.8% (inactive).
